Assay in all cases: NCI-60 one-dose screen, 48 h (100 = growth as untreated, 0 = no growth, -100 = all killed)
Common to all, as to settings: 10 µM unless noted

The subject of assay [1] is HCT-15 colon.
The subject of assay [2] is HT29 colon.
Assay [3] relates to SNB-75 CNS.
Assay [4] has as its system SNB-19 CNS.
The test system of assay [5] is U251 CNS.
The test system of assay [6] is PC-3 prostate.
In assay [7] the test system is SK-MEL-5 melanoma.
Assay [8] has as its system UACC-62 melanoma.
Assay [9] relates to LOX IMVI melanoma.
Assay [10] deals with SK-MEL-28 melanoma.
Assay [11] deals with SK-MEL-2 melanoma.
Assay [12] concerns EKVX NSCLC.
For assay [13], the system named is SN12C renal.
The test system of assay [14] is UO-31 renal.
The subject of assay [15] is TK-10 renal.
Assay [16] has as its system ACHN renal.
The test system of assay [17] is CAKI-1 renal.
Assay [18] deals with A498 renal.
The subject of assay [19] is CCRF-CEM leukemia.
Assay [20] deals with MOLT-4 leukemia.

SMILES strings stand for the structures. The panel holds about 83,000 compounds, 20% with a hit somewhere; the sample as a whole holds those more often.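 Cell lines were cultured in 96-well plates, exposed to a single compound concentration, and assessed for percent growth 48 hours later.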 Values without a mark were called inactive. The source made the active and inactive calls. The calls were made as follows: active = growth percent below 10; inactive = the rest.

Regarding `O=C(Nc1ccc(Nc2ccncc2)cc1)c1ccc(Nc2ccnc3ccc([N+](=O)[O-])cc23)cc1`, the growth was 99.3% in assay [1]; 102% in assay [2]; 97.8% in [3]; 117% in assay [4]; 95.5% in assay [5]; 80.3% in assay [6]. In addition, the growth in [7] is 97.5%; in assay [8], 101%; in [9] it was 90.6%; in assay [10], 109%; in assay [11], 111%; in [12], 107%. Moreover, the growth was 113% in assay [13]; 95.7% in assay [14]; 140% in assay [15]; 100% in assay [16]; 105% in assay [17]; 130% in assay [18]. In addition, the growth was 63.9% in assay [19] and 40.7% in assay [20].

On to `CCN(CCNc1ccc(C)c2sc3cc(Cl)ccc3c(=O)c12)CC(C)(C)O`, for which the growth in assay [1] is 17.5%; in [2], 21.7%; in assay [3], 68.5%; in assay [4], 71%; in [5], 46.3%; in assay [6], 81.2%. For the same molecule, the growth in assay [7] is 63.4%; in [8], -60.1% (active); in assay [9] it was 41.8%; in [10] it was -33% (active); in [11] it was 56.6%; in assay [12], 82%. Further, the growth was 71.5% in assay [13]; 50.5% in assay [14]; 75.7% in [15]; 69.3% in assay [16]; 55.8% in [17]; 75.5% in assay [18]. For the same molecule, the growth is 79.5% in [19] and 70.5% in assay [20].

Consider `Cn1cc(-c2nc3c(F)cc4[nH]ncc4c3c3c2CCCC3)c(C(F)(F)F)n1`, for which the growth in [1] is 23.7%; in [2] it was 37.1%; in assay [3], 22.5%; in assay [4] it was 75.3%; in assay [5] it was 59.8%; in [6], 0.262% (active). Further, the growth in assay [7] is 40.2%; in assay [8] it was 29.5%; in [9], 28.7%; in assay [10], 51%; in assay [11], 49.2%; in [12] it was 38.3%. For the same molecule, the growth in assay [13] was 49.4%; in [14], 18.1%; in [15], 24.7%; in assay [16], 28.4%; in assay [17] it was 18.6%; in assay [18], -15.1% (active). The results for the growth in assay [19] and in assay [20] were -8.03% (active) and -18.9% (active), respectively.

On to `Cn1c(C#N)ccc1-c1ccc(F)c(NC(=O)c2ccc(F)cc2)c1`, for which the growth in assay [1] is 66.6%; in assay [2] it was 47.5%; in [3], 71.4%; in assay [4], 84.1%; in [5], 73.4%; in assay [6], 80.9%. Besides, the growth in [7] is 75.9%; in assay [8] it was 60.8%; in [9], 69.8%; in [10], 86.5%; in assay [11], 60.3%; in [12], 82.2%. For the same molecule, the growth in assay [13] is 82.2%; in assay [14] it was 64%; in assay [15] it was 86%; in assay [16], 84.4%; in assay [17] it was 73.9%; in [18] it was 73.3%. The growth was 68.8% in [19] and 47.6% in assay [20].

Consider `CCCc1cc(=O)oc2c(C(=O)CC(C)C)c(O)c(CC=C(C)C)c(O)c12`, for which the growth in assay [1] was 16.9%; in [2], 57.3%; in assay [3] it was 52.6%; in [4] it was 21.5%; in assay [5] it was 22.5%; in assay [6], 6.87% (active). In addition, the growth was -45.8% (active) in assay [7]; -1.35% (active) in [8]; 33.8% in [9]; 26.3% in assay [10]; 14.1% in assay [11]; 13.7% in [12]. The growth in [13] is 11.6%; in [14] it was 20%; in assay [15] it was 27.4%; in assay [16], 27.5%; in assay [17], 11.1%; in [18], -16.3% (active). The growth in [19] is 12.9%; in assay [20] it was 19.1%.

Take `N#Cc1c(-c2ccc(Br)cc2)nc2c(N=Nc3ccc(S(N)(=O)=O)cc3)c(N)nn2c1N`: the growth is 94.3% in assay [1]; 42.8% in assay [2]; 56.9% in [3]; 61.6% in assay [4]; 41.3% in [5]; 37.6% in [6]. Moreover, the growth is 45.8% in [7]; 72.4% in assay [8]; 28.9% in [9]; 63.2% in assay [10]; 43.4% in [11]; 71.1% in [12]. For the same molecule, the growth in assay [13] is 45.6%; in assay [14] it was 59.5%; in [15], 73.2%; in assay [16], 71.1%; in assay [17], 52.5%; in assay [18], 65%. Besides, the growth in assay [19] is -4.46% (active); in assay [20], 1.59% (active).

As for `O=S(=O)(NCCNc1nccc(-c2c(-c3ccc(F)c(O)c3)nc3sccn23)n1)c1ccc(Cl)cc1`, the growth in assay [1] was 27%; in assay [2], 17.5%; in assay [3], 50.2%; in [4], 46.1%; in assay [5], 41.6%; in [6], 17%. Also, the growth in [7] is -18.5% (active); in assay [8], -1.12% (active); in assay [9], 29.6%; in [10], 47.6%; in [11], -31.6% (active); in assay [12], 36.6%. Besides, the growth in [13] was 26.3%; in assay [14], 11.6%; in assay [15], 44.8%; in assay [16] it was 19.8%; in [17], 19.5%; in assay [18], 30.8%. Also, the results for the growth in assay [19] and in assay [20] were 14.2% and 1.03% (active), respectively.

For the origin of these results see PubChem BioAssay (NCI).
